# Reference: PubChem BioAssay AID1159577 (Broad Institute, 2015)
# The whole screen tested about 1,300 compounds, of which about 240 (18%) were called active. Roughly 8% stayed inconclusive and do not appear here. No rule for the calls is given here. The list is a sample of the results. Measured potencies and affinities stand elsewhere.
# Assay: HepG2 cell cytotoxicity, dose response, cytotoxicity control, cherry-picked samples (AID 1159577)
# Details: HepG2 cytotoxicity counterscreen, plate reader; series mostly up to 19.5 µM
row,Compound,outcome
1,COc1ccc(NC(=O)N(C)C[C@H]2Oc3ccc(NC(=O)Nc4ccc(C(F)(F)F)cc4)cc3CC(=O)N([C@H](C)CO)C[C@@H]2C)cc1,inactive
2,C[C@H]1CN([C@@H](C)CO)C(=O)Cc2cc(NC(=O)Nc3ccc(C(F)(F)F)cc3)ccc2O[C@@H]1CN(C)C(=O)Nc1ccc2c(c1)OCO2,inactive
3,C[C@H](CO)N1C[C@H](C)[C@H](CN(C)CC2CC2)Oc2ccc(NC(=O)Nc3ccccc3)cc2CC1=O,inactive
4,C[C@@H]1CN([C@@H](C)CO)C(=O)Cc2cc(NC(=O)Nc3ccccc3)ccc2O[C@H]1CN(C)CC1CC1,inactive
5,C[C@H](CO)N1C[C@H](C)[C@@H](CN(C)C(=O)Nc2ccc(F)cc2)Oc2ccc(NC(=O)Nc3ccc(C(F)(F)F)cc3)cc2CC1=O,inactive
6,C[C@H](CO)N1C[C@H](C)[C@@H](CN(C)C(=O)Nc2ccc3c(c2)OCO3)Oc2ccc(NC(=O)Nc3ccc(C(F)(F)F)cc3)cc2CC1=O,inactive
7,O=C(c1cccc(F)c1)N1CC(=O)N2[C@H](C1)[C@@H](c1ccc(-c3cccnc3)cc1)[C@@H]2CO,inactive
8,COCC(=O)N1CCC2(CC1)CN(Cc1cccc(OC)c1)[C@@H](CO)c1[nH]c3cc(OC)ccc3c12,inactive
9,C[C@@H]1CN([C@@H](C)CO)C(=O)c2cccc(NC(=O)c3nc4ccccc4s3)c2O[C@@H]1CN(C)C(=O)Nc1cccc2ccccc12,inactive
10,Cc1ccc(-c2ccc3c(c2)O[C@@H](CN(C)C(=O)C2CCCCC2)[C@H](C)CN([C@H](C)CO)S3(=O)=O)cc1,inactive
11,N#Cc1cccc(-c2ccc3c(c2)[C@H]2[C@H](CCN2C(=O)c2ccncc2)[C@H](CO)N3)c1,inactive
12,COc1ccc2c3c(n(C)c2c1)[C@@H](CO)NCC31CCN(Cc2ccc(-c3ccccn3)cc2)CC1,inactive
13,COc1ccc2c3c(n(C)c2c1)[C@H](CO)N(C(=O)Nc1ccc(F)cc1)CC31CCN(Cc2ccccn2)CC1,inactive
14,COc1cccc(CN2CC3(CN(Cc4ccccn4)C3)c3c([nH]c4cc(OC)ccc34)[C@@H]2CO)c1,inactive
15,COc1cccc(CN2CC3(CN(Cc4ccccn4)C3)c3c([nH]c4cc(OC)ccc34)[C@H]2CO)c1,inactive
16,COc1ccc(S(=O)(=O)N(C)C[C@@H]2OCc3ccccc3-c3c(n(C)c4ccccc34)C(=O)N([C@H](C)CO)C[C@H]2C)cc1,inactive
17,C[C@@H]1CN([C@@H](C)CO)C(=O)c2c(c3ccccc3n2C)-c2ccccc2CO[C@H]1CN(C)S(=O)(=O)c1ccc(C(F)(F)F)cc1,inactive
18,O=C(c1ccccn1)N1CC[C@H]2[C@H](CO)Nc3ccc(-c4ccccc4)cc3[C@H]21,inactive
19,CCC(=O)N1CCC2(CC1)CN(Cc1ccc(Cl)cc1)[C@H](CO)c1[nH]c3cc(OC)ccc3c12,inactive
20,Cc1ccccc1-c1ccc(C2[C@H]3CNC[C@@H]2N3S(=O)(=O)c2cccc(F)c2)cc1 (stereo not given in full),inactive
21,N#C[C@@H]1[C@H](c2ccc(C#CC3CCCCC3)cc2)[C@H](CO)N1C(=O)Nc1ccc(F)cc1,inactive
22,CC(C)NC(=O)N1[C@H](C#N)[C@H](c2ccc(C#CC3CCCCC3)cc2)[C@@H]1CO,inactive
23,N#C[C@@H]1[C@@H](c2ccc(C#Cc3ccc(F)cc3)cc2)[C@H](CO)N1C(=O)C1CCCC1,inactive
24,N#C[C@@H]1[C@@H](c2ccc(C#CC3CCCCC3)cc2)[C@H](CO)N1C(=O)Nc1ccc(F)cc1,inactive

row,Compound,outcome
1,OC[C@@H]1[C@@H](c2ccccc2)C2(CN(CCC(F)(F)F)C2)N1Cc1ccccc1,inactive
2,O=C(C[C@@H]1C[C@H]2c3cc(NC(=O)Nc4ccccc4)ccc3O[C@H]2[C@H](CO)O1)NCc1ccccc1,inactive
3,O=C(c1cccnc1)N1CC(=O)N2[C@H](C1)[C@@H](c1ccc(-c3cccnc3)cc1)[C@@H]2CO,inactive
4,CN1c2ccc(-c3ccccc3)cc2[C@@H]2[C@@H](CCN2C(=O)c2ccccc2)[C@H]1CO,inactive
5,Cc1cccc(S(=O)(=O)N2CCCCN3[C@H](C2)[C@@H](c2ccc(-c4cccnc4)cc2)[C@@H]3CO)c1,inactive
6,CCS(=O)(=O)N1CCCCN2[C@H](CO)[C@@H](c3ccc(-c4cccc(C#N)c4)cc3)[C@@H]2C1,inactive
7,COc1ccc(NC(=O)N2CCCCN3[C@H](CO)[C@H](c4ccc(-c5ccccc5F)cc4)[C@@H]3C2)cc1,inactive
8,CCS(=O)(=O)N1CC(=O)N2[C@H](CO)[C@@H](c3ccc(-c4ccccc4F)cc3)[C@@H]2C1,inactive
9,N#C[C@@H]1[C@H](c2ccccc2/C=C/c2ccccc2)[C@H](CO)N1S(=O)(=O)c1ccc(F)cc1,inactive
10,CCCC(=O)Nc1ccc2c(c1)OC[C@@H](C)N(Cc1cccc(F)c1)C[C@@H](C)[C@H](OC)CN(C)C2=O,inactive
11,CC(C)NC(=O)N1[C@H](CO)[C@@H](c2ccccc2)C12CN(Cc1ccc(Cl)cc1)C2,inactive
12,CO[C@H]1CN(C)C(=O)c2cc(NC(=O)Cc3ccccc3)ccc2OC[C@H](C)N(C(=O)c2ccccc2F)C[C@H]1C,inactive
13,CCCNC(=O)Nc1ccc2c(c1)OC[C@H](C)N(Cc1ccc(-c3ccccn3)cc1)C[C@H](C)[C@H](OC)CN(C)C2=O,inactive
14,COc1cccc(S(=O)(=O)N2CCC3(CC2)CN[C@H](CO)c2[nH]c4cc(OC)ccc4c23)c1,inactive
15,C[C@@H]1CN([C@H](C)CO)S(=O)(=O)c2ccc(C#Cc3ccccc3)cc2O[C@H]1CN(C)C(=O)C1CC1,inactive
16,CO[C@@H]1CN(C)C(=O)c2ccc(NC(=O)c3ccc4c(c3)OCO4)cc2OC[C@@H](C)N(Cc2ccc3c(c2)OCO3)C[C@H]1C,inactive
17,COc1ccc2c3c([nH]c2c1)[C@@H](CO)N(Cc1cc(F)ccc1F)CC31CCN(C(=O)C2CCC2)CC1,inactive
18,CCS(=O)(=O)N1CCCCN2[C@H](CO)[C@H](c3ccc(-c4cccc(C#N)c4)cc3)[C@H]2C1,inactive
19,CCS(=O)(=O)N1CCCCN2[C@H](CO)[C@H](c3ccc(-c4cccc(C#N)c4)cc3)[C@@H]2C1,inactive
20,O=C(c1cnccn1)N1CC(=O)N2[C@@H](CO)[C@H](c3ccc(C#CCc4ccccc4)cc3)[C@@H]2C1,inactive
21,C[C@H]1CN([C@@H](C)CO)C(=O)c2cc(NC(=O)Nc3ccc(C(F)(F)F)cc3)ccc2O[C@@H]1CN(C)C(=O)Nc1cccc2ccccc12,inactive
22,CCCC#Cc1ccc(CC[C@H]2O[C@H]3CC[C@H](CO)O[C@H]3C[C@@H]2n2cc(C(C)(C)O)nn2)cc1,inactive
23,COc1ccccc1NC(=O)N1CCCCN2[C@@H](CO)[C@H](c3ccc(C#CC4CC4)cc3)[C@@H]2C1,inactive
24,O=C(Nc1cccc(F)c1)N1CC(=O)N2[C@H](C1)[C@@H](c1ccc(C#CC3CC3)cc1)[C@@H]2CO,inactive

row,Compound,outcome
1,O=C(Nc1ccccc1F)N1CC(=O)N2[C@H](CO)[C@@H](c3ccc(-c4ccccc4)cc3)[C@H]2C1,inactive
2,COc1ccccc1NC(=O)N1CCCCN2[C@H](C1)[C@H](c1ccc(C#CC3CC3)cc1)[C@@H]2CO,inactive
3,CO[C@H]1CN(C)C(=O)c2cc(NC(=O)C3CC3)ccc2OC[C@H](C)N(Cc2cc(F)ccc2F)C[C@H]1C,inactive
4,COCC(=O)N1[C@@H](C#N)[C@H](c2ccccc2-c2ccccc2)[C@@H]1CO,inactive
5,CCCC#Cc1ccc2c(c1)[C@@H]1[C@@H](CCN1S(=O)(=O)c1ccccc1C)[C@@H](CO)N2,inactive
6,COc1ccc2c3c([nH]c2c1)[C@H](CO)N(Cc1cc(F)ccc1F)CC31CN(C(=O)C2CCC2)C1,inactive
7,COc1ccc(-c2ccccc2[C@H]2[C@@H](C#N)N(C(=O)C3CCCCC3)[C@H]2CO)cc1,inactive
8,C[C@@H]1CN([C@H](C)CO)C(=O)c2cccc(NC(=O)c3ccc(-c4nccs4)cc3)c2O[C@H]1CN(C)Cc1ccc2c(c1)OCO2,inactive
9,CCCNC[C@H]1[C@@H](c2ccc(C3=CCCCC3)cc2)[C@@H](CO)N1C(=O)C1CCC1,inactive
10,CCCNC(=O)N1[C@H](C#N)[C@@H](c2ccccc2C2=CCCC2)[C@@H]1CO,inactive
11,CCCNC(=O)N1[C@H](C#N)[C@H](c2ccc(C3=CCCCC3)cc2)[C@H]1CO,inactive
12,C/C=C/c1ccc([C@H]2[C@@H](CO)N(C(=O)C3CCCC3)[C@H]2CNCCC)cc1,inactive
13,N#C[C@@H]1[C@H](c2ccc(C3=CCCC3)cc2)[C@@H](CO)N1C(=O)NC1CCCC1,inactive
14,OC[C@@H]1[C@H](c2ccc(C3=CCCC3)cc2)[C@@H](CNC2CCCC2)N1CC1CC1,inactive
15,CCC(=O)N1[C@H](CO)[C@H](c2ccc(C3=CCCCC3)cc2)[C@H]1CNCC1CCC1,inactive
16,N#C[C@@H]1[C@@H](c2ccc(C3=CCCCC3)cc2)[C@H](CO)N1C(=O)NC1CCCC1,inactive
17,COc1ccc(C#Cc2cccc(-c3nc(C(=O)NCc4ccc5c(c4)OCO5)cc4c3[C@@H](CCO)N(S(=O)C(C)(C)C)C4)c2)cc1OC (stereo not given in full),inactive
18,C[C@H]1CN([C@@H](C)CO)C(=O)c2c(c3ccccc3n2C)-c2ccccc2CO[C@@H]1CN(C)C(=O)Nc1cccc(F)c1,inactive
19,Cc1ccc(S(=O)(=O)N(C)C[C@H]2Oc3cc(C#Cc4ccncc4)ccc3S(=O)(=O)N([C@@H](C)CO)C[C@@H]2C)cc1,inactive
20,CO[C@@H]1CN(C)C(=O)c2ccc(NC(=O)Nc3ccccc3F)cc2OC[C@@H](C)N(CCC(F)(F)F)C[C@H]1C,inactive
21,CO[C@H]1CN(C)C(=O)c2ccc(NS(=O)(=O)CC(F)(F)F)cc2OC[C@H](C)N(C)C[C@@H]1C,inactive
22,COc1ccc(C#Cc2ccc([C@@H]3[C@@H](CO)N4C(=O)CN(C(=O)c5ccccc5)C[C@H]34)cc2)cc1,inactive
